Anthrax LF inh2 = anthrax lethal factor protease inhibition; inhibition, % at 10 µM; AID 588501; 360,000 tested, 0.12% active; multiplex microsphere protease cleavage assay, LF; P15917
BoNT F protease = inhibitors of Botulinum neurotoxin F light chain protease; Multiplex microsphere protease cleavage assay, flow cytometry; inhibition, % at 10 µM; 360,000 tested, 0.22% active; AID 588497; in the data active = inhibition above about 35%, passing the limit was not always enough; inconclusive = no clear call, values can overlap the other calls
Bead autofluor = counter-screen for toxin protease inhibitors: compound fluorescence | compound autofluorescence counterscreen, microsphere flow cytometry; hits give high values | fluorescence intensity (test concentration not listed) | 360,000 tested, 3.1% active | AID 624483; in the data active = fluorescence intensity above about 16000; inconclusive = no clear call, values can overlap the other calls
MazEF act = MazEF (E. coli) toxin RNase activation | P0AE70 | FAM/BHQ RNA-DNA oligo cleavage fluorescence, 5 h | activation, % at 20 µM | 350,000 tested, 0.32% active | AID 504720; in the data active = activation above about 50%
Target sequence (P0AE70 whole entry, looked up): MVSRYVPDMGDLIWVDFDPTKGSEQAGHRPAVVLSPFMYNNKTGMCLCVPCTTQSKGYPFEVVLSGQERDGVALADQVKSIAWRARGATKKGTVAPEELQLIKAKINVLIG
BoNT-A LC inh2 = blocks Botulinum neurotoxin A light chain protease | 360,000 tested, 0.17% active | multiplex microsphere protease substrate cleavage, flow cytometry | inhibition, % at 10 µM | AID 588499
Large screens that a line does not name were inactive. This is a sample that favours compounds with a hit; in the whole collection about 3.7% have one here. Rule as the data show it, unless noted: active = inhibition above about 30%; inconclusive = no clear call, values can overlap the other calls; inactive = below that.

Cn1c(O)c(C2=c3ccccc3=NC2=O)sc1=Nc1ccc(Cl)cc1	Bead autofluor 19149
CCOC(=O)[C@]12CCCC=C1N(Cc1ccc3c(c1)OCO3)C(=O)[C@H](CC(=O)NCCCN1CCCC1=O)C2	none (no result: MazEF act)
CC(=O)Nc1ccc(C(=O)/C=C/c2ccco2)cc1	none
CC(C)c1ccc(/C=N/NC(=O)c2cc(-c3cccc([N+](=O)[O-])c3)n[nH]2)cc1	none
Cn1cc(C=C2C(=O)NC(=O)NC2=O)c2ccccc21	MazEF act active
CCOC(=O)N1CCC(NC(=O)C2CCCN(c3nc4ccccc4o3)C2)CC1 (stereo unspecified)	Bead autofluor 25111
Cc1ccc(NC(=O)CN(C)S(=O)(=O)c2cccc3nsnc23)cc1	none
CCn1c(SCC(=O)Nc2nccs2)nnc1-c1cccnc1	Bead autofluor inconclusive
CCCn1c(SCC(=O)Nc2nnc(CC)s2)nnc1-c1ccco1	BoNT F protease inconclusive
Cc1ccc(NC(=O)CSc2nc(=O)cc(N)n2-c2ccccc2)cc1	none
O=C(Nc1cccc(F)c1)c1ccc(Br)o1	none
CCOC(=O)Cc1csc(NC(=O)NC2(C(F)(F)F)Oc3ccccc3O2)n1	Bead autofluor 16388
Cc1ccc2cc(NC(=O)C3(C)CCN3C(C)C)ccc2n1 (stereo unspecified)	none (no result: MazEF act)
CC1(C)COC(c2ccc3c(c2)OCO3)OC1	none
O=C(CSc1nnc(SCC(=O)NCc2ccc3c(c2)OCO3)s1)NCc1ccc2c(c1)OCO2	none
CCCCC(=O)C1C(=O)NC(=O)NC1=O	Bead autofluor 19202
Cc1ccccc1C(=O)NCCCn1ccnc1	BoNT F protease 36.6
Cc1c(Cl)cccc1NC(=O)CC(Cc1ccccc1)C(=O)O (stereo unspecified)	none
CCn1c(C)c(C(C)=O)c(N2CCN(C(c3ccccc3)c3ccccc3)CC2)nc1=S	none
O=C(Nc1cccc(O)c1)c1cccc(S(=O)(=O)N2CCCCCC2)c1	none
COc1cc(CNn2nnnc2N)ccc1OCC(=O)NC(C)(C)C	Bead autofluor 23140
Cc1cc(C(=O)N2CCCC2C(=O)O)c(C)o1 (stereo unspecified)	Bead autofluor 22740
Oc1c(C=C2N=c3ccccc3=N2)sc(=S)n1-c1ccccc1	BoNT-A LC inh2 44.1
C=CCn1c(CCC)nc2ccccc21	none
Cc1ccc(C(=O)OCC(=O)Nc2c(C)n(C)n(-c3ccccc3)c2=O)cc1[N+](=O)[O-]	MazEF act 50
O=C(Nc1ccc(S(=O)(=O)N2CCCc3ccccc32)cc1)C1CCCO1 (stereo unspecified)	Bead autofluor 17480
Cc1ccc(-n2nnnc2SCC(=O)c2c(N)n(C3CC3)c(=O)[nH]c2=O)cc1C	MazEF act 57
CCOC(=O)N1CCN(C(=O)CCc2c(C)nc3c(c(C)nn3-c3ccc(C)c(C)c3)c2C)CC1	Bead autofluor 20186
COc1ccc(-n2c(-c3ccc(Cl)cc3)c[n+]3c2CCc2ccccc2-3)cc1	none
Cc1cc(C)cc(NC(=O)COC(=O)CC2CCCC2)c1	none
NS(=O)(=O)c1ccc(NC(=O)c2ccc(S(=O)(=O)N3CCc4ccccc43)cc2)cc1	none
COc1cc(SC)ccc1C(=O)OCC(=O)N1CCN(C(C)=O)CC1	none (no result: Anthrax LF inh2, BoNT F protease, Bead autofluor, BoNT-A LC inh2)
Cc1cccc(NC(=O)/C(C#N)=C\c2cccnc2)c1	Bead autofluor 17179
O=C(COc1ccc(Cl)cc1Cl)NCc1ccncc1	Bead autofluor 19178
COC(=O)C1(C(=O)OC)NOC2C(=O)N(c3ccccc3)C(=O)C21 (stereo unspecified)	Bead autofluor 22517, BoNT-A LC inh2 inconclusive
CCc1cccc(NC(=O)CN2C(=O)NC3(CCCCCCC3)C2=O)c1	none
O=C(Nn1c(O)c(C=C2N=c3ccccc3=N2)sc1=S)c1ccccc1Cl	Anthrax LF inh2 64.7, BoNT F protease 55.2, BoNT-A LC inh2 60.7
CSc1nc(N)nc2c1ncn2CC(=O)Nc1ccc(C)c(C)c1	none
CCN(C(=O)CN(C1=NC2CS(=O)(=O)CC2S1)c1ccc(OC)cc1)c1cccc(C)c1 (stereo unspecified)	none (no result: MazEF act)
Cc1cc(Cl)ccc1OCC(=O)OCC(=O)c1c(N)n(C)c(=O)n(C)c1=O	Bead autofluor inconclusive
O=C(/C=C/c1ccccc1)Nc1cccc(C(=O)NC2CC2)c1	none
COc1ccc(-c2coc3c(C(=O)Nc4cccc(NS(C)(=O)=O)c4)cccc23)c(C)c1	none (no result: MazEF act)
CCOC(=O)c1ccc(NC(=O)Cn2cccc2)cc1	Bead autofluor 22123
Clc1ccc(NN(Cc2ccncc2)c2ccc(Cl)cc2)cc1	none
O=C(Nc1ccccc1NC(=O)c1ccco1)c1ccco1	Bead autofluor 22408
Cc1ccc(=O)n(C(C(=O)NCc2ccco2)C(=O)c2ccc(F)cc2)c1 (stereo unspecified)	Bead autofluor 22339
CN1C(=O)NC(NC(=O)c2cccs2)(C(F)(F)F)C1=O (stereo unspecified)	none
Cc1nc2ncnn2c(C)c1CCC(=O)NC(C)c1ccc2c(c1)OCCO2 (stereo unspecified)	Bead autofluor 22862
Cc1cc(C)nc(SSc2nc(C)cc(C)n2)n1	none
FC(F)(F)c1cc(Oc2ccccc2Cl)nc(-c2ccccn2)n1	Bead autofluor 21573
O=C(NCc1ccco1)c1cc2c(s1)CCCCC2	Bead autofluor 18946
O=C(OCn1ncc(Cl)c(Cl)c1=O)c1cccc(C(F)(F)F)c1	Bead autofluor 22357
CC(=O)[C@H]1CC[C@H]2[C@@H]3C=CC4=CC(=O)CC[C@@]4(C)[C@@H]3CC[C@]12C	none
CCC(C)c1ccccc1NC(=O)c1cccnc1 (stereo unspecified)	Bead autofluor 23335
COC(=O)c1ccc(NC(=O)c2ccc[n+]([O-])c2)cc1	none
CCCCn1c(=O)c(CC(C)=O)nc2ccccc21	none
CCOc1ccc(S(=O)(=O)N/N=C2/CC(c3ccccc3)Oc3ccccc32)cc1 (stereo unspecified)	Bead autofluor 19045
COc1ccc(Cc2c(O)nc(SCC(C)C)[nH]c2=O)cc1	none
CCOC(=O)N1C2C=CC(C2)N1C(=O)OCC	MazEF act 157
CCc1cccc(C)c1NC(=O)c1cc(C)oc1C	Bead autofluor 22641
CNC(=O)C[C@H]1C(=O)N(c2ccccc2)C[C@@H]1CSC	none
O=C(Cc1ccccn1)Nc1ccccc1	Bead autofluor 22456
Cc1ccc(O)c(C(=O)c2cc(C#N)c(=O)n(Cc3ccccc3)c2)c1	none
O=C(Nc1ccc(Cl)cc1C(=O)NCC1CCCO1)c1ccc(Cl)cc1Cl (stereo unspecified)	none
CN(C)S(=O)(=O)c1cccc(NC(=O)C2CCCN(C(=O)c3ccc(Cl)cc3)C2)c1 (stereo unspecified)	none
CC(=O)Nc1ccc(S(=O)(=O)Nc2nnc(C(C)C)s2)cc1	Bead autofluor 16628
Nc1ccc(Cn2ccc3c4c(N)nc(N)nc4ccc32)cc1	none
CCNC(=O)C1(C)CCCN1C(=O)c1ccc2c(c1)OCO2 (stereo unspecified)	none (no result: MazEF act)
